The panel holds about 83,000 compounds, 20% with a hit somewhere; the sample as a whole holds those more often.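 Step 1: grow cells in 96-well plates. Step 2: add test compound at a single concentration. Step 3: incubate 48 h. Step 4: record percent growth.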 A number with no mark means an inactive call. Activity calls are given as the source filed them. The calls were made as follows: active = growth percent below 10; inactive = the rest.
test system: SF-539 CNS; assay: NCI-60 one-dose screen, 48 h (100 = growth as untreated, 0 = no growth, -100 = all killed); conditions: 10 µM unless noted

| SMILES | growth |
| --- | --- |
| CC(=O)Oc1ccc(CCN2C(=O)CSC2=S)cc1 | 85.2% |
| COc1cc(/C=N/n2cnc3oc(-c4ccccc4)cc3c2=N)cc(CN2CCOCC2)c1O | 60.9% |
| CCOC(=O)/C=c1\sc2n(c1=O)C1C(NN=2)N(CC)C(=O)N1CC (centres undefined) | 54.4% |
| CN(C)c1ccc(/C=N/Nc2nc(N/N=C/c3ccc(N(C)C)cc3)nc(N3CCOCC3)n2)cc1 | 96.7% |
| COc1cc2oc(-c3cccc(NC(=O)c4cc(NC(=O)[C@H](C)NC(=O)OC(C)(C)C)ccc4C)c3)cc(=O)c2c(OC)c1OC | 79.4% |
| CN1CCN(Cc2ccc(NC(=O)c3cncc(C#Cc4cnc5ccc(NC6CCOCC6)nn45)c3)cc2C(F)(F)F)CC1 | -92.1% (active) |
| O=C(Nc1ccc(Cl)cc1)Nc1nc2ccc([N+](=O)[O-])cc2s1 | -22.3% (active) |
| CCCCCCNC(=O)Oc1ccc(/C(=C(/C)c2ccc(OC)cc2)c2ccc(OCCN3CCCC3)cc2)cc1 | 37.7% |
| O=c1c2ccccc2nc(COc2ccccc2)n1/N=C/C=C/c1ccccc1 | 100% |
| CCCCCc1ccc(S(=O)(=O)N(C(C)=O)c2cccc(-c3csc(N(CCN4CCN(C)CC4)C(C)=O)n3)c2)cc1 | -80.9% (active) |
| O=C(NNc1nc2cc(F)c(F)cc2n2cccc12)c1ccncn1 | 6.94% (active) |
| O=C(CCCCCCN1CC(=O)N2[C@@H](c3cccc(Cl)c3)c3[nH]c4ccccc4c3C[C@H]2C1=O)NO | 50.6% |
| O=C(/C=C/c1cn(-c2ccccc2)nc1-c1ccc(Cl)cc1)c1cc2ccccc2oc1=O | 68.4% |
| COc1cc(/C=C/C(=O)c2ccc(NC(=O)COc3cccc4cccnc34)cc2)cc(OC)c1OC | 72.3% |
| O=C(Nc1cccc(Cl)c1)Nc1nc2ccc([N+](=O)[O-])cc2s1 | 7.66% (active) |
| O=C(NNc1nc2cc(F)cc(F)c2n2cccc12)c1ccncn1 | 7.47% (active) |
| C[C@H]1[C@H](C)CC[C@]2(COC(=O)c3cccnc3)CC[C@]3(C)C(=CC[C@@H]4[C@@]5(C)CCCNC(C)(C)[C@@H]5CC[C@]43C)[C@H]12 | 78.8% |
| CN1CCN(c2ccc(NC(=O)Nc3ccc4c(ccn4-c4cccc(C(N)=O)n4)c3)cc2C(F)(F)F)CC1 | 6.11% (active) |
| COc1ccc(OC)c([C@H]2c3[nH]c4ccccc4c3C[C@H]3C(=O)N(CCCCCCC(=O)NO)CC(=O)N23)c1 | 78.5% |
| CS(=O)c1nccc(-c2c(-c3ccc(F)c(OCc4ccccc4)c3)nc3sccn23)n1 (centres undefined) | 94.6% |

| SMILES | growth |
| --- | --- |
| CC(=O)NC(C)(C)C(=O)N1CCC[C@H]1C(=O)NC(C)(C)C(=O)N[C@@H](C)C(=O)NC(C)(C)C(=O)N[C@@H](C)C(=O)N[C@@H](CCC(N)=O)C(=O)NC(C)(C)C(=O)N[C@H](C(=O)NC(C)(C)C(=O)NCC(=O)N[C@@H](CC(C)C)C(=O)NC(C)(C)C(=O)N1CCC[C@H]1C(=O)N[C@H](C(=O)NC(C)(C)C(=O)NC(C)(C)C(=O)N[C@@H](CCC(N)=O)C(=O)N[C@@H](CCC(N)=O)C(=O)N[C@H](CO)Cc1ccccc1)C(C)C)C(C)C | 62.2% [4.25 µM] |
| C=C(C)[C@@H]1CC[C@]2(C(=O)NCCCN(CCC#N)CCC#N)CC[C@]3(C)[C@H](CC[C@@H]4[C@@]5(C)CCC(=O)C(C)(C)[C@@H]5CC[C@]43C)[C@@H]12 | 99.7% |
| O=C(CN1C(=O)S/C(=C\c2ccccc2)C1=O)Nc1ccc(C(=O)/C=C/c2cc3ccccc3nc2Cl)cc1 | 90.8% |
| N#Cc1c(-c2cccs2)cc(-c2cnccn2)nc1SCC(=O)NNC(=S)Nc1ccc(F)cc1 | 98.1% |
| CN1CCN(c2nc(-c3cnc4ccccc4n3)cc3ccccc23)CC1 | 80.1% |
| Cc1cc(O)c(=O)cc2c1C[C@H]1CC(C)(C)/C=C/C[C@]3(C)Oc4cc(=O)c(O)cc(C)c4C[C@H]3C[C@H](O)[C@@]1(C)O2 | 7.55% (active) |
| CC(C)=CCC[C@](C)(O)[C@H]1CC[C@]2(C)[C@@H]1CC[C@@H]1[C@@]3(C)CCC(NC(=O)c4ccccc4C(=O)O)C(C)(C)[C@@H]3CC[C@]12C (some centres undefined) | 89.3% |
| CN1CCN(c2ccc3c(C(N)=O)c(NC(=O)c4ccc(C(C)(C)C)cc4)sc3c2)CC1 | 63.6% |
| COc1ccc(-c2nc(SCC(C)C)nc(N/N=C\c3cccc([N+](=O)[O-])c3)c2C#N)cc1 | 8.02% (active) |
| Cc1cc(F)cc(NS(=O)(=O)c2ccc(-c3cnc(C4CC4)o3)cc2)c1 | -1.6% (active) |
| C/C(=N\NC(=O)CSc1nc2sc3c(c2c(=O)n1-c1ccccc1)CCC(C)C3)c1ccc(Cl)cc1 (centres undefined) | 18.5% |
| COc1ccc(NC(=O)[C@H](C)N)cc1C(=O)Nc1cccc(-c2cc(=O)c3c(OC)c(OC)c(OC)cc3o2)c1 | 71.9% |
| CC[C@H](C)[C@H]1NC(=O)[C@@H]([C@H](O)C(C)C)NC(=O)[C@@H](C)N(C)C(=O)[C@H](C)N(C)C(=O)[C@H](CC(C)C)NC(=O)[C@H](CC(C)C)N(C)C(=O)[C@H](C)N(C)C1=O | -12.6% (active) |
| IP(CCCSc1n(Cc2ccc3ccccc3c2)c(-c2ccccc2)c(-c2ccccc2)[n+]1Cc1ccc2ccccc2c1)(c1ccccc1)(c1ccccc1)c1ccccc1 | 35.3% |
| N/C(=N\OC(=O)CSc1nc2ccccc2s1)c1ccc(Cl)cc1 | 95.5% |
| CC(=O)NC(C)(C)C(=O)N[C@@H](C)C(=O)NC(C)(C)C(=O)N[C@@H](C)C(=O)NC(C)(C)C(=O)N[C@@H](C)C(=O)N[C@@H](CCC(N)=O)C(=O)NC(C)(C)C(=O)N[C@H](C(=O)NC(C)(C)C(=O)NCC(=O)N[C@@H](CC(C)C)C(=O)NC(C)(C)C(=O)N1CCC[C@H]1C(=O)N[C@H](C(=O)NC(C)(C)C(=O)NC(C)(C)C(=O)N[C@@H](CCC(N)=O)C(=O)N[C@@H](CCC(N)=O)C(=O)N[C@H](CO)CC1CCCCC1)C(C)C)C(C)C | 29.3% [5 µM] |
| CCOC(=O)C1=C(C)Nc2nnc(Nc3ccccc3)n2C1c1ccccc1 (centres undefined) | -3.55% (active) |
| COc1cc(OC)c(S(N)(=O)=O)cc1C(=O)/C=C/c1ccccc1 | 1.13% (active) |
| CCOC(=O)/C(F)=C/C1CC1C1CCCCC1 (centres undefined) | 94.3% |

Reference: PubChem BioAssay (NCI)
